In this assay the test system is thyroid hormone receptor (endogenous TRα and TRβ). Further details: species or system GH3-TRE-Luc (rat pituitary); GH3-TRE-Luc luciferase reporter, antagonist mode against 1 nM T3, loss of signal, qHTS. The conditions noted are these: read-out: Average AC50 (uM) GH3-TRE-Antag.
Setting [1] is: antagonist mode, 1 nM T3, no GH3 cytotoxicity hit.

This is an account of results in publication PMC6792352, “Limited Chemical Structural Diversity Found to Modulate Thyroid Hormone Receptor in the Tox21 Chemical Library” (Environmental Health Perspectives, 2019).

Structures can show the parent of a compound that is named as a salt. Where two headings read alike, the source gives them in different places. A value given as a limit tells only on which side of the number the result lay.

Take `CCCSP(=O)(OCC)Oc1ccc(Br)cc1Cl` (stereo not shown) [Profenofos]: the AC50 (commonly the midpoint of the concentration-response curve, whichever way the signal moves) under setting [1] was above 50 µM.

Turning to `Cc1cc2c3c(c1)C(c1ccccc1)=N[C@@H](NC(=O)c1ccncc1)C(=O)N3CC2` [CI-1018], under “24 h, antagonist”, the AC50 stood at 27.4 µM.

For the compound `CCN(CC)C(=O)[C@@H]1C=C2c3cccc4[nH]cc(c34)C[C@H]2N(C)C1` [Lysergide], the AC50 under setting [1] was above 50 µM.

For `O=P(Oc1ccccc1)(Oc1ccccc1)Oc1ccccc1` [Triphenyl phosphate], the AC50 under setting [1] is above 90 µM.

Consider `CCOP(=S)(OCC)SCn1nnc2ccccc2c1=O` [Azinphos-ethyl], for which the AC50 under setting [1] is above 90 µM.

In the case of `CC(C)(C)c1ccccc1OP(=O)(Oc1ccccc1)Oc1ccccc1` [tert-Butylphenyl diphenyl phosphate], the AC50 under setting [1] came out at 88.4 µM.

For `CC(C)NC(C)Cc1ccc(I)cc1` (stereo not shown) [Iofetamine hydrochloride], the AC50 under setting [1] was determined as 22.3 µM.

For `CC(C)=CC1C(C(=O)OCN2C(=O)C3=C(CCCC3)C2=O)C1(C)C` (stereo not shown) [Tetramethrin], under setting [1], the AC50 was above 50 µM.

Consider `Oc1c(Br)cc(Br)cc1Br` [2,4,6-Tribromophenol], for which the AC50 under setting [1] is above 50 µM.

For the compound `CCC1COC(Cn2cncn2)(c2ccc(Cl)cc2Cl)O1` (stereo not shown) [Etaconazole], the AC50 under setting [1] is 36.8 µM.

As for `CCCCC(CC)COP(=O)(Oc1ccccc1)Oc1ccccc1` (stereo not shown) [2-Ethylhexyl diphenyl phosphate], under setting [1], the AC50 is 48.3 µM.

With `CC[C@@H](O)C(C[C@@H](C)N(C)C)(c1ccccc1)c1ccccc1` [(+)-alpha-Methadol hydrochloride], the AC50 under setting [1] came to 55.7 µM.

On to `CSCCCN=C=S` [3-(Methylthio)propyl isothiocyanate], for which the AC50 (24 h, antagonist) was above 90 µM.

With `CCCCCCCCC(=O)NCc1ccc(O)c(OC)c1` [Nonivamide], for the setting “24 h, antagonist”, the AC50 was above 50 µM.

On to `CCc1cc(OC)c(C[C@@H](C)N)cc1OC` [(-)-2,5-Dimethoxy-4-ethylamphetamine hydrochloride], for which the AC50 (24 h, antagonist) was found to be 71.2 µM.

On to `CN1C(=O)C(O)N=C(c2ccccc2)c2cc(Cl)ccc21` (stereo not shown) [Temazepam], for which the AC50 (24 h, antagonist) is above 50 µM.

Regarding `C[C@]12CCC(=O)C[C@@H]1CC[C@@H]1[C@@H]2CC[C@@]2(C)[C@H]1CC[C@]2(C)O` [Mestanolone], the AC50 under setting [1] is 10.8 µM.

With `C=CC(=O)OCCO` [2-Hydroxyethyl acrylate], the half-maximal activity concentration (AC50) under setting [1] is 51.5 µM.

With `COP(=S)(OC)Oc1ccc(Sc2ccc(OP(=S)(OC)OC)cc2)cc1` [Temephos], the AC50 under setting [1] was above 50 µM.

On to `C[C@]12CCC(=O)C[C@@H]1CC[C@@H]1[C@@H]2CC[C@]2(C)[C@@H](O)CC[C@@H]12` [5alpha-Dihydrotestosterone], for which the AC50 under setting [1] was found to be 27.8 µM.

On to `C[C@]12CC[C@H]3[C@@H](CCC4=CC(=O)CC[C@@]43C)[C@@H]1CC[C@@H]2OC(=O)CCc1ccccc1` [Testosterone 17-phenylpropionate], for which, under setting [1], the AC50 is 30 µM.

Consider `CCC(N)Cc1c[nH]c2ccccc12` (stereo not shown) [Etryptamine acetate], for which, under setting [1], the concentration at half-maximal activity (AC50) is 43.6 µM.

Take `O=[N+]([O-])c1ccc(Oc2ccc(C(F)(F)F)cc2[N+](=O)[O-])cc1` [Fluorodifen]: under setting [1], the AC50 is above 90 µM.

Regarding `C[C@H](CN1CCOCC1)C(C(=O)N1CCCC1)(c1ccccc1)c1ccccc1` [Dextromoramide tartrate], the concentration at half-maximal activity (AC50) under setting [1] amounted to 56.7 µM.

For the compound `ClC1(Cl)C2(Cl)C3(Cl)C4(Cl)C(Cl)(Cl)C5(Cl)C3(Cl)C1(Cl)C5(Cl)C24Cl` (stereo not shown) [Mirex], the AC50 under setting [1] is above 90 µM.

On to `CC(=O)O[C@H]1CC[C@@]2(C)C(=CC[C@@H]3[C@@H]2CC[C@]2(C)C(=O)CC[C@@H]32)C1` [Dehydroepiandrosterone acetate], for which, under setting [1], the AC50 amounted to 17.4 µM.

As to `OCC(c1ccc(Cl)cc1)c1ccc(Cl)cc1` [2,2-Bis(4-chlorophenyl)ethanol], the AC50 under setting [1] was found to be 46.2 µM.

Regarding `CN1C[C@H](C(=O)N[C@]2(C)O[C@@]3(O)[C@@H]4CCCN4C(=O)[C@H](Cc4ccccc4)N3C2=O)C=C2c3cccc4[nH]cc(c34)C[C@H]21` [Ergotamine D-tartrate], under setting [1], the AC50 worked out at 36.2 µM.

Turning to `COc1ccc(N)cc1` [4-Methoxyaniline hydrochloride], the AC50 (antagonist mode, 1 nM T3, no GH3 cytotoxicity hit, 24 h) was found to be 81.8 µM.

As for `CCOc1ccc2c3c1O[C@H]1[C@@H](O)C=C[C@H]4[C@@H](C2)N(C)CC[C@@]341` [Ethylmorphine], the AC50 under setting [1] is 44.9 µM.

As to `Cc1ncc2n1-c1ccc(Cl)cc1C(c1ccccc1F)=NC2` [Midazolam hydrochloride], the AC50 (24 h, antagonist) is 32.8 µM.
